PMC13494018
Values without a mark were called inactive. How the calls were made is not given here.

Target: VTCN1, Q7Z7D3
Sequence (Q7Z7D3 whole entry): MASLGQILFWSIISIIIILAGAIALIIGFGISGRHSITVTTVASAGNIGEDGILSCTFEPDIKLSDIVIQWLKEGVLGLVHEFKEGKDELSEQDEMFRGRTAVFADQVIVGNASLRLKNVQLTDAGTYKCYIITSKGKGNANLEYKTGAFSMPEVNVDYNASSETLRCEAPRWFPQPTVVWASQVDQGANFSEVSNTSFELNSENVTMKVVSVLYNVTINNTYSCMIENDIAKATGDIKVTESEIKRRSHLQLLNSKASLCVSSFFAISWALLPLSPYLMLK

| Binder | binding in a display sort |
| --- | --- |
| design_606_b60ff77f-1541-4e5f-8260-46d5e5f6b85e_1772_dldesign_0_cycle1_af2pred (protein) SKKEEVKERVKEVLERAKKVAERGKKAGVDINEASEMMALAYEAKAAAEAGHIEEAEKLMKKAEEKLKKLEKRAKELEA | not found |
| design_606_b60ff77f-1541-4e5f-8260-46d5e5f6b85e_2092_dldesign_0_cycle1_af2pred (protein) MEEEKKKKAKELGEKLVEEVKKAAEEAKKTAETGTPEDAEKAKLDLSKKVHEALSELAEIGQKYDWEEAEKAKKEVIEIGKKAVA | not found |
| design_607_777643b9-bd23-49d1-80ae-2b1434974efa_321_dldesign_0_cycle1_af2pred (protein) SKIYEEKKKEIEEAAEKAKELAKKDPEKGRKYLKEKNKKFKEFVEKLKADPKTKADAEKILKEASKKSAEVYEVIAEEEQKKRRE | not found |
| design_607_777643b9-bd23-49d1-80ae-2b1434974efa_649_dldesign_0_cycle1_af2pred (protein) DAAKAAAKAFAAGAIKLAEKLAKEYPEIAATMKEAIAAAKEAAKLADTDAAAGKAAASAANFTVLEAYAEAKA | not found |
| design_607_777643b9-bd23-49d1-80ae-2b1434974efa_529_dldesign_0_cycle1_af2pred (protein) NLGEKASKATKVLVDAAKEIAKKAGEEAKAKAAAALVTLFSLFEDPEKAAKEAKALVPEKAKPIVEKAAKEADKLLN | not found |
| design_606_b60ff77f-1541-4e5f-8260-46d5e5f6b85e_2053_dldesign_0_cycle1_af2pred (protein) SSSLIEENKKEAKEEFNKFAIENGEKRIKEAKELLKKDPEKGKEALKKVLEEAKKLKEKNPEAGEKVEKAAEKALKEA | not found |
| design_607_777643b9-bd23-49d1-80ae-2b1434974efa_1231_dldesign_0_cycle1_af2pred (protein) AEEEKKKKEEEKKRTAENKALAYEEAARHAMEQGEKGSPEQRPAAVERAREFAKRAIEADPKKGAELLKEVEAFAAKWEEEA | not found |
| design_606_b60ff77f-1541-4e5f-8260-46d5e5f6b85e_2038_dldesign_0_cycle1_af2pred (protein) EAKEKAKLLKEAAKLAKEAAKAAADKEKAKKLATEAADLAIKAGDYKTNGYMESAILNAEAGNAEAAKAAAEKAAKRAEEKAKKL | not found |
| design_606_b60ff77f-1541-4e5f-8260-46d5e5f6b85e_1975_dldesign_0_cycle1_af2pred (protein) AEAESQKVLDTAAELEADLILLGYKKPEIKEQALEDAKKVRRNAREAAGLILKDPEKGKKLAEETEKEGKELIKKYEEEV | not found |
| design_607_777643b9-bd23-49d1-80ae-2b1434974efa_351_dldesign_0_cycle1_af2pred (protein) SEEEAKKLAEEAAKKAREAAEEAEKLAKEAEKIGNKKIANKLYAYAERLKNVAESVELHAGDKEYAEKGLEVTEKLRKKAKELYKEAK | not found |
| design_606_b60ff77f-1541-4e5f-8260-46d5e5f6b85e_2386_dldesign_0_cycle1_af2pred (protein) KEEEFEKLKQKAAQLILESYDALSKNIEEAKKYLKEALKAAEEAKKVDPEKGEEVLKKVEKTSKSILKSMELAKKA | not found |
| design_607_777643b9-bd23-49d1-80ae-2b1434974efa_1272_dldesign_0_cycle1_af2pred (protein) EEAFKEAGEKALEYAEKVLKLAKKEPEVLEKAEKGLELLKKGIETGDKDLLVKARSYFLQVASYASPEVAEVAEKAAEYIDEAYILLS | not found |
| design_606_b60ff77f-1541-4e5f-8260-46d5e5f6b85e_2269_dldesign_0_cycle1_af2pred (protein) ITEDEVVEINNKGSKEGPLWKEAADYAIKALSYKIIAELVLSSENAEEDHKKALAKAEEYEAKYKEKLEKAEKAKKEK | not found |
| design_606_b60ff77f-1541-4e5f-8260-46d5e5f6b85e_2085_dldesign_0_cycle1_af2pred (protein) ERKQEAAELAERLLEKGEKGDEFTGSAYVTRAAHAIGEALGDEEVEKEIEEANKKDVKEGIKLAREKLEELRAA | not found |
| design_607_777643b9-bd23-49d1-80ae-2b1434974efa_981_dldesign_0_cycle1_af2pred (protein) MAEEAKKKLEQAAKLMAIAYETLAAGERGLATPEELKEAAKKAEEAAKLAKEVGKVTPEKEYYEKAAKRAEKVAKRLKELAKKIEE | not found |
| design_606_b60ff77f-1541-4e5f-8260-46d5e5f6b85e_2076_dldesign_0_cycle1_af2pred (protein) ATQAEASQAAAEASEARAELEQAAKKLKEEGKEELAKKAEEAAEEARKLLKQAQKADTDTAYKLAQEAKKKLEKELKKAKKA | not found |
| design_607_777643b9-bd23-49d1-80ae-2b1434974efa_648_dldesign_0_cycle1_af2pred (protein) SEEERRRREEAYRELSEALREARELGKRLKEAGADPEVIKRLSELLAEISETLAELRAGLANEEEIERAKEAAREALELAREELERL | not found |
| design_607_777643b9-bd23-49d1-80ae-2b1434974efa_1238_dldesign_0_cycle1_af2pred (protein) SLKEALLEEAKEAIKAAKAGDASKVAAETLEMRSAAEALAKDDEEAKKFAEKTRKALELLRKDPEKGLKYAEEVAKEIIKAIE | not found |
| design_606_b60ff77f-1541-4e5f-8260-46d5e5f6b85e_1627_dldesign_0_cycle1_af2pred (protein) EEEKKKKYEELLKKAREEMEKLGKEFKKAVEKGDSKAASEAFRKAVKVAREAGEEAKKLGPEGEELEKELSQLLLEIAD | not found |

| Binder | binding in a display sort |
| --- | --- |
| design_607_777643b9-bd23-49d1-80ae-2b1434974efa_278_dldesign_0_cycle1_af2pred (protein) SSLTLEASKKSGEAYFLLNEAEFLAKKKGDEETAKKAEEARKKLKEKLDAAKTGAEKLAAALEGLKEAEKIYKEALE | not found |
| design_606_b60ff77f-1541-4e5f-8260-46d5e5f6b85e_2039_dldesign_0_cycle1_af2pred (protein) SEEEEASKRNKELADKIREAVRNMREAYAAMQAALAAGDAAAAKAAADKALAQAKVLEELGLTSQAQSNAAKIKADLAAGLAALAA | not found |
| design_606_b60ff77f-1541-4e5f-8260-46d5e5f6b85e_1676_dldesign_0_cycle1_af2pred (protein) DEAVKKAKELAKKLLEEAKKAAKKGDVETVKAIAKEAKAKAEEAEKNEGFKAAAELYSAYFRIEHMAESLA | not found |
| design_607_777643b9-bd23-49d1-80ae-2b1434974efa_839_dldesign_0_cycle1_af2pred (protein) AAAAAKAQADAILADAKAKAAEALKKDPKTGAEEAAKIYRAAAAKLRALGAEVADDPEAVAYLSKVAAELYELAAEYASKAARL | not found |
| design_606_b60ff77f-1541-4e5f-8260-46d5e5f6b85e_1785_dldesign_0_cycle1_af2pred (protein) MTPEERRARGEEELARLAKKIEEARKKAEEDGKKGSQDLFSLAERLENLAESAPEIAEEARALGEEARKLAEKLYS | not found |
| design_606_b60ff77f-1541-4e5f-8260-46d5e5f6b85e_2122_dldesign_0_cycle1_af2pred (protein) GMEEEKERALEEIRRAREEIKKVAEELKEVDPELAKKAEKVLERAERGLEEGEKNPIAAIGMAEIVRDQLENGKKLLAEKKA | not found |
| design_607_777643b9-bd23-49d1-80ae-2b1434974efa_280_dldesign_0_cycle1_af2pred (protein) GAEKEKAEKIAKEKLAEGKKLAEEAKKGTPEEAKKKRKEFLEELKKLAKEGTPYLAKLLAKVAAEVSEAFAEAYAEALRK | not found |
| design_607_777643b9-bd23-49d1-80ae-2b1434974efa_640_dldesign_0_cycle1_af2pred (protein) AETEKKIKELEKKAHDAYQKAAEYYHDKNLKEAGDLYRKAAKLYAEAAKALAKGEEAPKAEEYEAKAKAYEEEAQKLKA | not found |
| design_607_777643b9-bd23-49d1-80ae-2b1434974efa_139_dldesign_0_cycle1_af2pred (protein) NEEQKKLAEEAIEEIKRLQEKAFDAVGAGDIEEAKKYLEEMEKVAKETAAKVPPEYAKKVLEALEKAKKAVESAIKAAEENEK | not found |
| design_607_777643b9-bd23-49d1-80ae-2b1434974efa_665_dldesign_0_cycle1_af2pred (protein) MKETEEEIKKIEEEAKELAEKGKEKSVEEFKKEMVKFIFSLADEGAHPEAISSAARIAKESYEKLKKKEEEEKK | not found |
| design_607_777643b9-bd23-49d1-80ae-2b1434974efa_21_dldesign_0_cycle1_af2pred (protein) MEVEKLRKKAVEEAKKGGLGTPEEAREKRKKAEELLKEMKKAGATEEEVAKAATEAAEAYVEAKNEKYLKE | not found |
| design_606_b60ff77f-1541-4e5f-8260-46d5e5f6b85e_2343_dldesign_0_cycle1_af2pred (protein) DAEEHAKEAEKAIKEAKAYIEEAIKTGDSEKAHEARQKLAEAEYEAKKVYELDPEKGAKLLKKVEEVKKLLKELQK | not found |
| design_606_b60ff77f-1541-4e5f-8260-46d5e5f6b85e_1625_dldesign_0_cycle1_af2pred (protein) MAKEKAKKEAKKLTEEAAKKIREAALKEENPLEVAKEITEEVLKKIEEIGKKAGLSEEEIEKLKKEAKKKLAAAAHEAYQERAEEEFE | not found |
| design_607_777643b9-bd23-49d1-80ae-2b1434974efa_37_dldesign_0_cycle1_af2pred (protein) SSNKETADAIRDAVKAAQEVGKLAKEKLSPEEAKAVADELNKAIFDLVDTAASEGVDGAKAAAADVKAKVEKLKKEIAAKAAAA | not found |
| design_607_777643b9-bd23-49d1-80ae-2b1434974efa_1186_dldesign_0_cycle1_af2pred (protein) KEAEIKAEAQALIDAVRAAAAAAVALAADPAAARALLTAAIGKVLEGSKEAASLALPEAVAIAREAGAAAEAAHAAAA | not found |
| design_606_b60ff77f-1541-4e5f-8260-46d5e5f6b85e_2244_dldesign_0_cycle1_af2pred (protein) ENKEKVKKAKETLKKARKEAEKAVKKGVLTPEQIARIQEKLHKASELIAEAEQEKGEEGKEKAEKALELAKEVLKEVKEAE | not found |
| design_606_b60ff77f-1541-4e5f-8260-46d5e5f6b85e_1708_dldesign_0_cycle1_af2pred (protein) NEAEKKLKKVAEDAEKALSEAIKASKDDPEKQKELKEKLEQVKKLYEEGLKGTPEDMAKAAAEMRQLRSEADYVLSNAK | not found |
| design_607_777643b9-bd23-49d1-80ae-2b1434974efa_1068_dldesign_0_cycle1_af2pred (protein) MKKKASELMHEAYELAALAEAYPENAEEYYKKAKEYGEEAVKEAEKYDPEYGKKAKERAEKVTKRAKEAVEKYKKEK | not found |
| design_607_777643b9-bd23-49d1-80ae-2b1434974efa_1207_dldesign_0_cycle1_af2pred (protein) AVAEAAQYAQEARQYAAEAEYLGKKYGKKNKEIKKYAEKAKEAAKKAREAAKKGDLEAAKEYAKKAKELAEKAEELAKKEEE | not found |
